Bioassay records deposited in PubChem by National Center for Advancing Translational Sciences (NCATS).
This is a sample that favours compounds with a hit; in the whole collection about 8.3% have one here.
FMDV antiviral: blocks foot and mouth disease virus; Potency, µM (series often up to 57.9 µM), actives largely listed as inhibitors; FMDV antiviral cell-based qHTS; 410,000 compounds, 1.2% hits; calls by dose curve; tested in HEK293T cells; also: read-out not given here; nearly all actives have a fitted effect of over 45% in size
Lassa entry inh: blocks Lassa virus binding to or entry into cells. Lassa virus pseudotype entry inhibition, cell reporter. AID 540256. Potency, µM (doses to about 37.9 µM), usual class: inhibitors. 300,000 compounds, 1.2% hits; calls by dose curve; tested in HEK293 cells; also: nearly all actives have a fitted effect of over 50% in size
FBPA Giardia inh: inhibitors of Giardia lamblia fructose-1,6-bisphosphate aldolase. A8B2U2. purified Giardia FBPA. Potency, µM (series often up to 59.6 µM), hits mostly inhibitors. 290,000 compounds, 0.71% hits. AID 2451; also: nearly all actives have a fitted effect of over 55% in size
Target sequence (A8B2U2 whole entry, looked up): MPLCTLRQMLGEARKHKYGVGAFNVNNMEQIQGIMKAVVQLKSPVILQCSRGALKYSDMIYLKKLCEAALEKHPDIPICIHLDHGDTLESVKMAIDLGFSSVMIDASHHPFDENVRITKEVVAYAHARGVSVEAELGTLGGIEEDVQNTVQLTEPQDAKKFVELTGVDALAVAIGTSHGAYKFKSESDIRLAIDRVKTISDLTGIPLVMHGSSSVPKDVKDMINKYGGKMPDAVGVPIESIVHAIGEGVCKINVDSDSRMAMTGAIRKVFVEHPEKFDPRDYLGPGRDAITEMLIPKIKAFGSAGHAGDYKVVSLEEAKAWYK
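40 nM FBPA preincubated 10 min at RT with compound (up to 57.5 uM final), then substrate plus GAPDH/TPI/NAD/arsenate coupling and diaphorase/resazurin added. Fluorescence read after 20 min at RT, 525/598 nm.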
HCMV inh: inhibitors of human cytomegalovirus; HFF cells, HCMV-luciferase reporter, 72 h; active compounds read low; activity change, negative = inhibition, % at 57.5 µM; 410,000 compounds, 4.5% hits; in the data active = activity change below about -60%; inconclusive = no clear call, values can overlap the other calls; inactive = above about -39%
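Steps: HFFs plated, 16 h 37C; compounds added; HCMV-luciferase added to MOI 1 PFU/cell; 72 h 37C; OneGlo reagent, 5 min room temperature; luminescence read, normalized to controls.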
MARV entry inh: Marburg virus entry inhibition. Marburg virus pseudotyped entry inhibition, cell reporter. Potency, µM (doses to about 37.8 µM), usual class: inhibitors. 300,000 compounds, 1.8% hits. AID 540276; calls by dose curve; tested in HEK293 cells
HCV inhibitor: blocks hepatitis C virus | AID 651820 | Potency, µM (top dose mostly 41.8 µM), usual class: inhibitors | Huh7.5.1 HCVcc-Cre infection, luciferase reporter, 44 h | 340,000 compounds, 3.4% hits
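Compounds are dispensed onto cells plated 4 h earlier at 1,000 per well, with HCVcc-Cre virus (about 0.5 moi) added next. Following 44 h of culture, luminescent signal is measured for 15 sec after 15 min with substrate at room temperature.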
Numbers stand for hits. Unless noted, calls follow the shape of the dose curve; as a rule, active = well fitted curve in the direction sought with a large enough effect; inconclusive = small, poorly fitted or top-dose-only effect, or another doubt; inactive = no such curve, though single readings can be large; an effect the other way counts as inactive or inconclusive.

COc1ccc(C2=Nn3c(nnc3-c3ccccc3OC)SC2)c(OC)c1 was read as FBPA Giardia inh inactive.
For CCOc1cc(CNCCCN2CCOCC2)cc(Cl)c1OCC(=O)NC(C)(C)C the results were FMDV antiviral inactive, Lassa entry inh inconclusive, FBPA Giardia inh inactive, HCMV inh inactive, MARV entry inh inconclusive and HCV inhibitor 11µM.
Screening Cc1c(C=C2C(=O)c3ccccc3C2=O)cc(C#N)n1C returned FMDV antiviral inactive, FBPA Giardia inh inactive and HCV inhibitor inactive.
Screening Cc1ccc(-c2c[n+](CC(=O)N3c4ccccc4Sc4ccccc43)c3n2CCC3)cc1 returned FMDV antiviral inconclusive, Lassa entry inh inactive, FBPA Giardia inh inactive, HCMV inh -86.7, MARV entry inh inactive and HCV inhibitor inactive.
Screening CC(C)[C@H](NC(=O)CNC(=O)OC(C)(C)C)C(=O)N[C@H](C=O)C(C)C returned FMDV antiviral inactive.
COc1ccc(-c2noc(CCC(=O)NCCN3CCN(c4ccccc4F)CC3)n2)cc1 was read as FMDV antiviral inconclusive, Lassa entry inh inconclusive, FBPA Giardia inh inactive, HCMV inh inactive, MARV entry inh inconclusive and HCV inhibitor 6.3µM.
`Cc1ccc(N2CCN(C(=O)c3ccccc3NC(=O)c3ccccc3C(=O)O)CC2)cc1` gave FMDV antiviral inactive, Lassa entry inh inconclusive, FBPA Giardia inh inactive, HCMV inh -103, MARV entry inh inactive and HCV inhibitor inactive.
Cc1cc(NC(=O)CCC(=O)N(c2ccc(F)cc2)C2(C(=O)NC3CCCCC3)CCCC2)no1 was read as FMDV antiviral inactive, Lassa entry inh inactive, FBPA Giardia inh inactive, HCMV inh inactive, MARV entry inh 11µM and HCV inhibitor inactive.
c1ccc(-c2cc3c(N4CCN(c5ncccn5)CC4)ncnc3s2)cc1 was read as FMDV antiviral inconclusive, Lassa entry inh inactive, FBPA Giardia inh inactive, HCMV inh inactive, MARV entry inh inactive and HCV inhibitor inconclusive.
CC(=O)C1=C(C)N(Cc2ccccc2)C(=O)N[C@H]1c1ccc(Br)cc1 was read as MARV entry inh inactive.
FC(F)(F)c1cccc(NC(=S)NC(c2ccccc2)c2ccccc2)c1 was read as FMDV antiviral 25.1µM, Lassa entry inh inactive, FBPA Giardia inh inactive, HCMV inh inactive, MARV entry inh inconclusive and HCV inhibitor inconclusive.
C#CCOCCOCCOCCNc1nc(N2CCN(C(=O)CCCCCCCCCCNC(=O)[C@@H](CCC(=O)O)n3cc(CCCCCN)nn3)CC2)nc(N2CCN(C(=O)CCCCCCCCCCNC(=O)[C@H]([C@@H](C)CC)n3cc(CCCCCN)nn3)CC2)n1 was read as FMDV antiviral inactive and HCV inhibitor inconclusive.
For O=Nc1ccc(Cl)cn1 the results were HCMV inh inactive.
For Cc1nc(SCC(=O)O)c2oc3ccccc3c2n1 the results were FMDV antiviral inactive, Lassa entry inh inactive, FBPA Giardia inh inactive, HCMV inh inactive, MARV entry inh inactive and HCV inhibitor inactive.
Screening COc1ccccc1C(=O)NC(=O)CSc1nncn1C returned FMDV antiviral inactive, Lassa entry inh inactive, HCMV inh inactive, MARV entry inh inactive and HCV inhibitor inactive.
Screening COc1cc(F)ccc1Oc1cccc2c1S(=O)(=O)N([C@H](C)c1ccccc1)C[C@@H](COCc1ccccc1)O2 returned HCMV inh inactive.
`NC(=O)N=Nc1c2[nH]c3ccccc3nc-2c2ccccc12` gave FMDV antiviral inconclusive, Lassa entry inh inconclusive, FBPA Giardia inh inactive, HCMV inh -99, MARV entry inh inconclusive and HCV inhibitor inconclusive.
`CC1CCc2onc(C(=O)N3CCN(c4ccccc4)CC3)c2C1` (stereo unspecified) gave FMDV antiviral inactive, Lassa entry inh inactive and HCMV inh inconclusive.
`COc1ccc2[nH]c3c(N4CCC(O)(c5cccc(C(F)(F)F)c5)CC4)ncnc3c2c1` gave FMDV antiviral 28µM, Lassa entry inh inconclusive, FBPA Giardia inh inactive, HCMV inh inconclusive, MARV entry inh inconclusive and HCV inhibitor 6.3µM.
CCN(c1ccccc1)S(=O)(=O)c1ccc(OC)c(NC(=O)CNCCc2ccccc2)c1 was read as FMDV antiviral inactive, Lassa entry inh inconclusive, FBPA Giardia inh inconclusive, HCMV inh inactive, MARV entry inh inconclusive and HCV inhibitor 7.1µM.
Screening CC[n+]1c(/C=C/N(C)c2ccccc2)oc2ccccc21 returned FMDV antiviral inconclusive, Lassa entry inh inconclusive, FBPA Giardia inh inactive, HCMV inh -97.3, MARV entry inh inconclusive and HCV inhibitor inconclusive.
Cc1ccc(S(=O)(=O)NCc2ccncc2)cc1C(=O)NCC(C)C was read as FMDV antiviral inactive, Lassa entry inh inactive, FBPA Giardia inh inactive, HCMV inh inactive, MARV entry inh inactive and HCV inhibitor inconclusive.
For COc1cccc(CN2C(=O)NC(C)(C3CCN(Cc4ccc(C)o4)CC3)C2=O)c1OC (stereo unspecified) the results were FMDV antiviral inactive.
Screening Cn1c(=O)c2c(nc(NCC3CCCC(CN)C3)n2Cc2ccc(Cl)cc2Cl)n(C)c1=O (stereo unspecified) returned FMDV antiviral inactive, FBPA Giardia inh inactive, HCMV inh -99 and HCV inhibitor 11µM.
O=S(=O)(c1ccccc1)N1CCN(C(=S)Nc2ccc(F)cc2)CC1 was read as FMDV antiviral inactive, Lassa entry inh inactive, FBPA Giardia inh inactive, HCMV inh inactive, MARV entry inh inactive and HCV inhibitor inactive.
For CCOC(=O)c1ccc(N2C(=O)c3n[nH]c(-c4cccs4)c3C2c2ccc(OC)cc2OC)cc1 (stereo unspecified) the results were FMDV antiviral inconclusive, Lassa entry inh inconclusive, HCMV inh -92 and MARV entry inh inconclusive.
COc1ccc(C)cc1NS(=O)(=O)c1ccc2oc(=O)c3ncn(C)c3c2c1 was read as FMDV antiviral inconclusive, Lassa entry inh inactive and HCMV inh inactive.
`CCOc1ccc(N(CC)C(=O)COc2cc(=O)n(C)c3ccccc23)cc1` gave FMDV antiviral inactive, FBPA Giardia inh inactive, HCMV inh -102.8 and HCV inhibitor inactive.
O=C(CSc1cn(CCNC(=O)c2c(F)cccc2F)c2ccccc12)Nc1ccc2c(c1)OCCO2 was read as FMDV antiviral inactive, Lassa entry inh inactive, HCMV inh inactive and MARV entry inh inactive.
Cc1cccc(C(=O)Nc2ccccc2NC(=O)c2cccc(C)c2)c1 was read as FMDV antiviral inactive, Lassa entry inh inactive, FBPA Giardia inh inactive, HCMV inh -61, MARV entry inh inactive and HCV inhibitor inconclusive.
`Cc1ccc(C(=O)Nc2ccc3ncccc3c2)cc1` gave FMDV antiviral 14.1µM, Lassa entry inh inconclusive, FBPA Giardia inh inactive, HCMV inh -63.6, MARV entry inh inconclusive and HCV inhibitor inactive.
`Cc1ccc(CSc2nnc3nc(C)cc(C)n23)cc1` gave FMDV antiviral inactive, Lassa entry inh inactive, FBPA Giardia inh inactive, HCMV inh -84, MARV entry inh inconclusive and HCV inhibitor inactive.
Screening Cc1cc(N2CCN(C)CC2)ccc1NC(=O)c1ccc(-c2ccc(Cl)cc2)o1 returned FMDV antiviral inactive, Lassa entry inh inconclusive, HCMV inh inconclusive, MARV entry inh inconclusive and HCV inhibitor 14µM.
